The source of these data is PubChem BioAssay AID1508622 (National Center for Advancing Translational Sciences (NCATS), 2021).

A short description of this assay: Confirmatory qHTS for Identification of Small Molecule Activators of Huntingtin-Antisense Promoter Activity. A digest of the protocol: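 Plated reporter HEK293 cells (24 h) received library compounds at up to 57.5 uM final or 50 uM PTC124, incubated 24 h at 37C; firefly luciferase luminescence was then recorded with Dual-Glo reagent.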

Active and inactive are the calls of the source. Where a call stands in place of a potency, no number is given. Calls follow the shape of the dose curve; as a rule, active = well fitted activation curve with a large enough effect; inconclusive = small, poorly fitted or top-dose-only effect; inactive = no such curve, though single readings can be large or run the other way.
Potency is read from the fitted curve at half-maximal effect.

Take `CCOC(=O)c1cccc(NC(=O)CCn2c(-c3ccc(F)cc3)cc(C(=O)OCC)c2C)c1`: the Potency entry is “inactive”.
`CO[C@H]1C=CC=C(C)C(=O)NC2=CC(=O)C(NCCN(C)C)=C(C[C@@H](C)C[C@H](OC)[C@@H](O)[C@@H](C)C=C(C)[C@@H]1OC(N)=O)C2=O`: the Potency entry is “inactive”.
For the compound `CCCCN(C)CCCNC(=O)Cn1ncc2c3ccccc3n(Cc3ccccc3F)c2c1=O`, the Potency result was “inactive”.
As to `CN(C)c1ccc(C(=O)Nc2sc(Nc3ccccc3)nc2C(N)=O)cc1`, the Potency result is “inactive”.
Consider `Cc1ccc(S(=O)(=O)NCCc2csc(-c3cccc(F)c3)n2)cc1`, for which the Potency entry was “inactive”.
Consider `Cc1cccc(NS(=O)(=O)c2ccc3c(c2)CCN3C(=O)C2CCC2)c1`, for which the Potency entry was “inactive”.
For `COC(=O)C1CCN(S(=O)(=O)c2ccc(N3CCCCS3(=O)=O)cc2)CC1` the value was “inactive”.
For `CCc1c(C)sc2c1CCN(C(=O)Nc1ccc(F)c(Cl)c1)C2c1ccc(F)cc1` (stereo not given) the value was “inactive”; for `O=C(C1CCC1)N1CCCc2cc(S(=O)(=O)N3CCN(c4ccccc4)CC3)ccc21`, “inactive”; for `CCCCOC(=O)c1ccc(NC(=O)c2sc3nc(C)cc(C)c3c2N)cc1`, “inactive”.
In the case of `Clc1ccc(N2CCN(c3ncnc4c3nc3n4CCCC3)CC2)cc1`, the Potency result was “inactive”.
With `O=C(NCc1ccccc1)c1cc2ccc3cccnc3c2[nH]1` the figure was 2130 nM (active); with `COc1cccc(-c2nc(CS(=O)CC(=O)N3CCN(c4cccc(C(F)(F)F)c4)CC3)c(C)o2)c1` (stereo not given), “inactive”; with `COCCN1C(=O)c2[nH]nc(-c3ccccc3O)c2C1c1ccc(OCc2ccccc2)c(OC)c1` (stereo not given), “inactive”.
`N#CCNC(=O)c1ccc(-c2ccnc(Nc3ccc(N4CCOCC4)cc3)n2)cc1`: the Potency entry was “inactive”.
